The results in this text go back to PubChem BioAssay (NCATS).

A short description of assay [1]: Primary qHTS for inhibitors of nuclear receptor binding SET domain protein 2 (NSD2) in an RCH-ACV wild type WT cells (2C) (AID 1645877; also: nearly all actives have a fitted effect of over 70% in size; also: potency is read from the fitted curve at half-maximal effect; as to activity change, negative = cell killing: % is scaled to controls: 0 for no effect and ±100 for the full control effect). (In qHTS, concentration-response curves come from the screen itself.)
Assay [2] deals with Glutathione peroxidase 1 (Homo sapiens) (UniProt P07203). The experiment in a line: Primary qHTS Assay for Inhibitors of Recombinant Selenoprotein Glutathione Peroxidase 1 (GPX1) (AID 1845191). Also: nearly all actives have a fitted effect of over 65% in size. As to activity, negative = inhibition: % is scaled to controls: 0 for no effect and ±100 for the full control effect. The method in brief:
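GR-coupled assay: compounds preincubated 30 min at room temperature with GPX1, then reaction started with CHP; final 10 nM GPX1, 1 mM GSH, 0.5 mM CHP, 0.5 mM NADPH, 100 nM GR, 0.01% BSA, pH 7.5 Tris buffer. NADPH fluorescence (340/450 nm) read at 0 and 15 min.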

The target in assay [3] is Phospholipid hydroperoxide glutathione peroxidase GPX4 (Homo sapiens) (UniProt P36969). Kind of assay: Primary qHTS Assay for Inhibitors of Recombinant Selenoprotein Glutathione Peroxidase 4 (GPX4) (AID 1845192). Also: nearly all actives have a fitted effect of over 65% in size. As to activity change, negative = inhibition: series mostly up to about 50 µM; % is scaled to controls: 0 for no effect and ±100 for the full control effect. The method, boiled down:
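GR-coupled assay: recombinant GPX4 preincubated 30 min with compound at room temperature; final 200 nM GPX4, 1 mM GSH, 0.5 mM cumene hydroperoxide, 0.5 mM NADPH, 100 nM GR, 0.01% BSA, pH 7.5 Tris. NADPH fluorescence (340/450 nm) read at 0 and 15 min.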

Assay [4] deals with Luciferin 4-monooxygenase (Photinus pyralis) (UniProt P08659). The experiment in a line: Primary firefly luciferase (FLuc) qHTS assay for identification of artifact compounds. (AID 1845220). Also: nearly all actives have a fitted effect of over 60% in size.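 As to activity change, negative = inhibition: series mostly up to about 54 µM; plate controls were DMSO vehicle for no effect and no enzyme for full effect.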 The method, boiled down:
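D-luciferin and ATP (10 uM each, final) in Tris acetate buffer pH 7.6 were incubated with compounds for 15 min at room temperature. The reaction was started with 10 nM Photinus pyralis luciferase and luminescence read after 5 min. Percent inhibition was fitted to a 4-parameter Hill equation.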

Assay [5] is described as follows: Primary fluorescence-based thiol-reactive (MSTI) qHTS assay for identification of artifact compounds. (AID 1845221). Also: nearly all actives have a fitted effect of over 65% in size. Also: potency is read from the fitted curve at half-maximal effect.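 As to activity change, negative = thiol reactive: series mostly up to about 54 µM; thiol-reactive compounds lower the probe fluorescence signal.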 The method, boiled down:
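Reactivity toward the thiol probe MSTI (4 uM) is scored by fluorescence at Ex/Em 525/598 nm after 1 h at room temperature. Acetyl-MSTI and MSTI define the activity scale.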

In assay [6] the test system is Nanoluciferase (engineered Oplophorus gracilirostris luciferase). The experiment in a line: Primary Nanoluciferase (NLuc) qHTS assay for identification of artifact compounds. (AID 1845222).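 Also: series mostly up to about 54 µM; 0% = DMSO and -100% = no enzyme.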 The method in brief:
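Diluted conditioned medium from NLuc-expressing S16 cells treated with compounds for 15 min at room temperature, then Nano-Glo substrate added; luminescence read after 5 min. Percent inhibition versus no-enzyme and DMSO controls fitted to 4-parameter Hill equation.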

A short description of assay [7]: Primary redox qHTS assay for identification of artifact compounds. (AID 1845223).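 Also: 0% = DMSO and 100% = reference compound.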 The method, boiled down:
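Amplex Red (25 uM) and HRP (250 mU/mL) in HBSS, with compounds for 15 min, then 250 uM DTT for 30 min, room temperature, dark. Fluorescence 525/598 nm read; normalized to DMSO and 10 uM DA3003; Hill fit.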

Where “and” joins values, the source holds several entries; their conditions need not be identical. Equal entries are not always repeated. Unmarked numbers belong to inactive results. Records with an inconclusive call do not appear. Calls of active or inactive are those of the source. Calls follow the shape of the dose curve; as a rule, active = well fitted curve in the direction sought with a large enough effect; inconclusive = small, poorly fitted or top-dose-only effect, or another doubt; inactive = no such curve, though single readings can be large; an effect the other way counts as inactive or inconclusive.

Chain of Phospholipid hydroperoxide glutathione peroxidase GPX4 (Homo sapiens) (P36969 whole entry, looked up): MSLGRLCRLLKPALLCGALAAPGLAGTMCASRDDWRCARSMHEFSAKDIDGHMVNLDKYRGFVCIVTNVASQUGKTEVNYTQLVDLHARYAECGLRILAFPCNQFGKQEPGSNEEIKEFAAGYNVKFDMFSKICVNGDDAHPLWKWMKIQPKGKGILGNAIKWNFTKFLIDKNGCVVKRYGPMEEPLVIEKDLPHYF
Chain of Glutathione peroxidase 1 (Homo sapiens) (P07203 whole entry, looked up): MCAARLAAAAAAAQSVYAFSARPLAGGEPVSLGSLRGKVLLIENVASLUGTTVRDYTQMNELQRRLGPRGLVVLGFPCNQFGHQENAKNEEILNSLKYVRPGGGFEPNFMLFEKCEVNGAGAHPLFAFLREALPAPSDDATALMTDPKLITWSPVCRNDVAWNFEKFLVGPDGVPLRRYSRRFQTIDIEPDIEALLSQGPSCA

In the case of `C=C(C(=O)OC)C1C(O)CC2(C)C(O)CCC(=O)C2C1O` (stereo not given), the Potency entry in assay [1], in assay [2], in assay [3], in assay [4], in assay [5] and in assay [6] was “inactive” throughout. The Potency result in assay [7] is “inactive”.

Consider `O=C1NC(=O)C(c2cn3c4c(cccc24)CCC3)C1c1c[nH]c2ccccc12` (stereo not given), for which the Potency in assay [1] is 916 nM (active). Also, the Potency result in assay [2], in assay [3], in assay [4], in assay [5], in assay [6] and in assay [7] was “inactive” throughout.

Turning to `C=C1C(=O)O[C@@H]2C[C@H](C)[C@@]3(O)C=C(C(C)=O)[C@]4(CC3C[C@H]12)C(=O)O[C@H]1C[C@@H](C)C(CCC(C)=O)=CC[C@H]14` (stereo not given in full), in assay [1], the Potency was 8930 nM (active). The Potency entry in assay [2], in assay [3], in assay [4], in assay [5], in assay [6] and in assay [7] was “inactive” each time.

Consider `CC1(O)CC(O)C2(O)C=COC(O[C@@H]3O[C@H](CO)[C@@H](O)[C@H](O)[C@H]3O)C12` (stereo not given in full), for which the Potency result in assay [1], in assay [2], in assay [3], in assay [4], in assay [6] and in assay [7] was “inactive” each time. Moreover, in assay [5], the Potency was 11.7 µM (active).

In the case of `CC(C)(C#N)c1ccc(N2C(=O)OCc3cnc4ccc(-c5cnc6ccccc6c5)cc4c32)cc1`, the Potency in assay [1] was 817 nM (active). Also, the Potency result in assay [2], in assay [3], in assay [4], in assay [5], in assay [6] and in assay [7] was “inactive” in each case.

`C/C(=C\CC[C@@H](C)[C@H]1CC(O)[C@@]2(C)C3CC[C@H]4C(C)(C)[C@@H](OC5OCC(O)C(O)C5OC5OC(CO)C(O)C(O)C5O)CC[C@@]45C[C@@]35CC(O)[C@]12C)C(=O)O` (stereo not given in full): the Potency result in assay [1], in assay [2], in assay [3], in assay [4], in assay [5] and in assay [6] was “inactive” throughout. In addition, the Potency entry in assay [7] was “inactive”.

Consider `COc1c(C)c(OCC(O)C(C)(C)O)cc2c1COC2=O` (stereo not given), for which the Potency entry in assay [1], in assay [2], in assay [3], in assay [4], in assay [5] and in assay [6] was “inactive” each time. Moreover, in assay [7], the Potency entry was “inactive”.

`CC(C)[C@H]1CC[C@@]2(O)COC(=O)[C@H]2[C@@H]1/C=C(\CO)C(=O)O`: the Potency result in assay [1], in assay [2], in assay [3], in assay [4], in assay [5] and in assay [6] was “inactive” throughout. Also, the Potency result in assay [7] was “inactive”.

For the molecule `N#Cc1c(Oc2ccc(F)c(NC(=O)Cc3cccc(C(F)(F)F)c3)c2)ccc2nc(NC(=O)C3CC3)sc12`, the Potency in assay [1] was 1150 nM (active). Moreover, the Potency result in assay [2], in assay [3], in assay [4], in assay [5], in assay [6] and in assay [7] was “inactive” in each case.

Consider `CC(C)(O)/C=C/CC(C)(O)C1C(O)CC2(C)C3CCC4C(C)(C)C(=O)CCC4(C)C3CCC12C` (stereo not given), for which the Potency result in assay [1], in assay [2], in assay [3], in assay [4], in assay [5] and in assay [6] was “inactive” throughout. Moreover, the Potency result in assay [7] was “inactive”.

Take `CC12CCC(OC3OC(CO)C(O)C(OC4OC(CO)C(O)C(O)C4O)C3O)CC1=CCC1C2CCC2(C)/C(=C3/COC(=O)C3)CCC12O` (stereo not given): the Potency entry in assay [1], in assay [2], in assay [3], in assay [4], in assay [5] and in assay [6] was “inactive” each time. Besides, the Potency result in assay [7] was “inactive”.

Regarding `C[C@@H]1C(=O)O[C@H](C)[C@H]1CC(=O)[C@](C)(O)[C@H]1CC[C@@]2(O)C3=CC(=O)[C@@H]4C[C@@H](O)[C@@H](O)C[C@]4(C)C3CC[C@]12C` (stereo not given in full), the Potency result in assay [1], in assay [2], in assay [3], in assay [4], in assay [5] and in assay [6] was “inactive” in each case. Also, the Potency entry in assay [7] is “inactive”.

In the case of `CC12CCC(=O)C=C1C(O)CC1C2C(O)CC2(C)C1CC[C@]2(O)C(=O)CO` (stereo not given in full), in assay [1], the activity change, negative = cell killing was -15% [at 9.23 µM]. In addition, the Potency result in assay [2] and in assay [3] was “inactive” in each case. Moreover, the activity change, negative = inhibition in assay [4] is 2.02% [at 11.6 µM]. In addition, the activity change, negative = thiol reactive in assay [5] is -1.91% [at 11.5 µM]. Further, in assay [6], the activity, negative = inhibition was 4.05% [at 11.6 µM]. In addition, in assay [7], the redox activity (% of DA3003) was -2.06% [at 11.5 µM].

On to `Cc1ccc(S(=O)(=O)c2ccc([N+](=O)[O-])o2)cc1`, for which the Potency is 163 nM (active) in assay [1] and 10.6 µM (active) in assay [5]. Also, the Potency entry in assay [2], in assay [3], in assay [4] and in assay [7] was “inactive” throughout.

Regarding `C[C@@H]1N[C@H]2N(C1=O)c1ccccc1[C@@]2(O)C[C@@H]1C(=O)N[C@@H](C)c2nc3ccccc3c(=O)n21`, the Potency entry in assay [1], in assay [2], in assay [3], in assay [4], in assay [5] and in assay [6] was “inactive” in each case. In assay [7], the Potency entry is “inactive”.

As for `C=C[C@@](C)(O)CC/C=C(\C)C(=O)O[C@@H]1[C@@H]2O[C@]2(C)[C@H]2[C@H](O[C@@H]3O[C@H](CO)[C@@H](O)[C@H](O)[C@H]3O)OC=C[C@@]12O`, the Potency entry in assay [1], in assay [2], in assay [3], in assay [4], in assay [5] and in assay [6] was “inactive” in each case. The Potency entry in assay [7] is “inactive”.

As to `CC1CCC2(OC1)OC1CC3C4CC=C5CC(O)CC(O[C@@H]6OC[C@@H](O)[C@H](O)[C@H]6O)C5(C)C4CCC3(C)C1(O)C2C` (stereo not given in full), the Potency entry in assay [1], in assay [2], in assay [3], in assay [4], in assay [5] and in assay [6] was “inactive” throughout. Further, the Potency result in assay [7] is “inactive”.

Consider `Cc1cc(Cl)ccc1COc1ccnn1-c1cc(C(=O)O)ccn1`, for which the Potency entry in assay [1], in assay [2], in assay [3], in assay [4], in assay [5] and in assay [7] was “inactive” in each case.

In the case of `O=C1NC2CCc3nc4ccccc4c(=O)n3C2=Nc2ccccc21` (stereo not given), the Potency entry in assay [1], in assay [2], in assay [3], in assay [4], in assay [5] and in assay [6] was “inactive” each time. Moreover, the Potency result in assay [7] is “inactive”.

With `CC(O)CO[C@@H]1O[C@H](CO)[C@@H](O)[C@H](O)[C@H]1O` (stereo not given in full), the Potency result in assay [1], in assay [2], in assay [3], in assay [4], in assay [5] and in assay [6] was “inactive” throughout. Moreover, in assay [7], the Potency entry is “inactive”.

As to `Cc1nc(C)c(-c2ccc(C3CCC(CC(=O)O)CC3)cc2)nc1C(N)=O` (stereo not given), the Potency entry in assay [1], in assay [2], in assay [3], in assay [4], in assay [5] and in assay [7] was “inactive” each time.

As for `Cc1c(C(=O)N2CCOc3ccc(-c4ccc(N)nc4)cc3C2)ccc(S(C)(=O)=O)c1F`, the Potency in assay [1] is 1.83 µM (active) and 3.32 µM (active). In addition, the Potency result in assay [2], in assay [3], in assay [4], in assay [5], in assay [6] and in assay [7] was “inactive” in each case.

Consider `CC1(C)CCC(C)(C)c2cc(C3(c4ccc(C(=O)O)cc4)OCCO3)ccc21`, for which the Potency result in assay [1], in assay [2], in assay [3], in assay [4], in assay [5] and in assay [6] was “inactive” each time. For the same molecule, the Potency result in assay [7] was “inactive”.

`OC[C@H]1O[C@@H](Oc2ccccc2)[C@H](O)[C@@H](O)[C@@H]1O`: the Potency result in assay [1], in assay [2], in assay [3], in assay [4], in assay [6] and in assay [7] was “inactive” each time. For the same molecule, the Potency in assay [5] is 21.2 µM (active).
